HPGD block: blocks human HPGD enzyme activity; P15428; purified HPGD, NADH fluorescence kinetic, PGE2 substrate; Potency, µM, for the others: at the top dose activity change, negative = inhibition, most hits filed as inhibitors; 4.3% of 150,000 active; AID 894; also: potency is read from the fitted curve at half-maximal effect
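20 nM HPGD preincubated 15 min at room temperature with compound in 50 mM Tris-HCl pH 8, 0.01% Tween 20. Started with 1 mM NAD+ and 30 uM prostaglandin E2; NADH fluorescence (360/450 nm) read 5 times over 30-s intervals, last minus first.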
12-hLO inh: inhibitors of human 12-lipoxygenase (ALOX12); P18054; purified 12-hLO, xylenol orange hydroperoxide absorbance; Potency, µM (series often up to 57.1 µM), without a hit: at the top dose activity change, negative = inhibition, most hits filed as inhibitors; 0.12% of 150,000 active; AID 1452; active = well fitted inhibition curve with a large enough effect; inconclusive = small, poorly fitted or top-dose-only effect; also: potency is read from the fitted curve at half-maximal effect; nearly all actives have a fitted effect of over 55% in size
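Purified human 12hLO (150 nM final) was preincubated with compounds for 15 min at room temperature in 25 mM Hepes pH 7.0, 0.01% Triton X-100, then reacted with 40 uM arachidonic acid for 30 min. Hydroperoxide was detected with ferrous iron/xylenol orange.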
PNC assembly inh: inhibitors of perinucleolar compartment assembly | PC3M PTB-GFP, PNC prevalence imaging, 16 h; active compounds read low | activity change (PNC), negative = inhibition, % at 10 µM | 3.1% of 140,000 active;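 active = readout at or below -70, meaning at least 70% loss of cells showing the perinucleolar compartment, a nuclear body marking cancer cells; inconclusive = readout between -30 and a set limit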;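 also: plate controls were DMSO wells for no effect and camptothecin positive control wells for full effect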
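Read-out is percentage of cells bearing a perinucleolar compartment, from automated 20x imaging of fixed, Hoechst-stained PC3M PTB-GFP cells. Cells were seeded 4 h, then exposed 16 h to compound (23 nl of library stock) in duplicate plates.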
ALDH1A1 block: ALDH1A1 (human) enzyme inhibition; P00352; Purified ALDH1A1, NADH fluorescence, propionaldehyde substrate; Potency, µM (highest dose often 75.3 µM), for the others: at the highest dose activity, negative = inhibition, actives largely listed as inhibitors; 7.3% of 220,000 active; AID 1030;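 also: potency is read from the fitted curve at half-maximal effect; plate controls were no enzyme wells and a reference inhibitor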
Target sequence (P00352 whole entry, looked up): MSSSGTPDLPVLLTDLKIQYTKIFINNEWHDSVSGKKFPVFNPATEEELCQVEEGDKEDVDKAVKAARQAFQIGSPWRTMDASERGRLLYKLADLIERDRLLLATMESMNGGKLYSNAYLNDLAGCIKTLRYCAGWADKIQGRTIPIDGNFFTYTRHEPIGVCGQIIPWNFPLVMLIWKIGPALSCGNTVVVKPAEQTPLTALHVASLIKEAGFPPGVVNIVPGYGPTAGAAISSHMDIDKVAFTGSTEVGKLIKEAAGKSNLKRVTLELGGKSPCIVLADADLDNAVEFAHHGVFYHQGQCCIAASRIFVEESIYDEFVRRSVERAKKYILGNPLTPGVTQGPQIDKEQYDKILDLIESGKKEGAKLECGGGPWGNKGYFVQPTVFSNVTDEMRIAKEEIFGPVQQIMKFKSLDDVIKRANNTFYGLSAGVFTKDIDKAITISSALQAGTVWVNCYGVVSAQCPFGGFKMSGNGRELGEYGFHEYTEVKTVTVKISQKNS
Lamin A splicing: LMNA splicing modulation. Potency, µM (titrated, usually from 46.1 µM), for the others: top-dose ratio change, negative = inhibition, actives largely listed as inhibitors. HeLa LMNA splicing GFP/RFP minigene ratio, 48 h. AID 1487. 0.01% of 200,000 active; active = well fitted inhibition curve with a large enough effect in the signal ratio, with a control signal flat, not every such curve was filed as active; inconclusive = small, poorly fitted or top-dose-only effect, or effect the other way, or a change in a side signal; the % refers to the signal ratio; also: potency is read from the fitted curve at half-maximal effect
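S3 HeLa stable clones carrying a lamin A-EGFP splicing minigene plus DsRed2 were seeded at 600 cells/well in Opti-MEM with 2% FBS, pin-dosed and incubated 48 h at 37°C. Acumen cytometry (488 nm) gave the GFP/RFP total-intensity ratio.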
An asterisk follows results filed as active; ? = inconclusive; nt = no result shown; ! = a repeat was not active; [ ] = another dose, or the depositor's remark. Rows were chosen to be rich in hits. Some 10% of all compounds tested hit in one or more screens of this group. Unless noted, calls follow the shape of the dose curve; as a rule, active = well fitted inhibition curve with a large enough effect (not every such curve was filed as active); inconclusive = small, poorly fitted or top-dose-only effect, or another doubt; inactive = no such curve, though single readings can be large or run the other way. Unless noted, % is scaled to controls: 0 for no effect and ±100 for the full control effect.

SMILES	HPGD block	12-hLO inh	PNC assembly inh	ALDH1A1 block	Lamin A splicing
Cc1ccccc1-n1c(SCc2c(C)noc2C)nnc1-c1ccncc1	-12%	3%	-83*	?	1%
COc1ccccc1Cn1cccc1C=O	nt	nt	nt	14µM*	nt
COc1ccc(NC(=O)N2CC[C@@]3(CCCN(C(=O)c4c(C)noc4C)C3)C2)cc1	-5%	4%	nt	?	nt
O=C(NC(=S)Nc1ccc(C(=O)N2CCOCC2)cc1)c1ccc([N+](=O)[O-])cc1	0.71µM*	-6%	?	10µM*	24%
CC(C)C[C@@H](N)C(=O)Nc1ccc2ccccc2c1	-9%	-1%[11.4 µM]	nt	4%[13.5 µM]	nt
Cc1cc(C)c(S(=O)(=O)NCC(c2ccco2)N2CCN(c3ccccc3)CC2)c(C)c1 (stereo unspecified)	nt	nt	nt	nt	0%[46 µM]
N#Cc1cccc(-c2ccc3ncnc(NC4CCNCC4)c3c2)c1	nt	nt	nt	-12%	-6%
Cc1cc(Cl)c(S(=O)(=O)N/N=C/c2ccc3c(c2)OCO3)c(Cl)c1	-20%	?	60	11µM*	7%
O=C(Oc1ccccc1)N1CCC2(CC1)CN(c1ccccc1)C2	-2%	-11%	nt	-10%	nt
O=C(CNCCC1=CCCCC1)Nc1ccccc1N1CCCCC1	?	?	-29	9.5µM*	12%
O=C1C(Cl)=C(NCC2CCCO2)C(=O)N1C1CCCCC1 (stereo unspecified)	-25%	1%	59	4µM*	-7%
CCCCC/C=C\C[C@@H](O)/C=C/C=C\CCC(=O)O	-2%	1%	nt	-3%	nt
CCN(CC)C(=O)CSc1nc2ccc(NC(=O)CSc3nnc(COc4ccccc4C)n3C)cc2s1	20µM*	2%	61	?	9%
CCCn1nnc(NC(=O)/C=C/c2ccc(C(C)C)cc2)n1	nt	nt	nt	14µM*	nt
COC(=O)C(C)NC(=O)N1CCN(c2nnc(C)c3c(C)n(-c4ccc(Cl)cc4)nc23)CC1 (stereo unspecified)	nt	nt	nt	nt	-11%[46 µM]
CC(C)(C)C1=CC(=Nc2ccccc2N)C=C(C(C)(C)C)C1=O	2%	-2%	7	5%	-8%
COc1ccc(N2C(=O)CSC2c2cccc(OC)c2OC)cc1 (stereo unspecified)	-2%	0%	21	-4%	?
Fc1ccc(CNC(=S)Nc2ccc(Cl)cc2)cc1	-15%	-6%	23	2%	9%[0.0737 µM]
CCOC(=O)c1ccc(-n2c(CC)nc3ccccc3c2=O)cc1	nt	nt	nt	-3%	12%[9.22 µM]
COc1ccc(CNC(=O)c2cnc(C)cn2)cc1	25µM*	9%	22	?	30%
CCC(=O)NC(=S)NNC(=O)c1ccc([N+](=O)[O-])cc1	-27%	7%	61	20µM*	1%
Cc1ccccc1NC(=O)c1ccc(F)c(S(=O)(=O)N(C)Cc2ccccc2)c1	nt	nt	nt	nt	-8%[46 µM]
O=C(CSc1nnnn1C1CCCCC1)Nc1cccc(NC(=O)c2ccco2)c1	-14%	-3%	16	28µM*	?
CC(C)OCCCNC(=S)Nc1ccc(S(N)(=O)=O)cc1	7.9µM*	-3%	?	1%	?
COc1ccc(N=CC2=C(O)CCCC2=O)cc1	-20%	-2%	?	?	-4%
SMILES	HPGD block	12-hLO inh	PNC assembly inh	ALDH1A1 block	Lamin A splicing
COc1cccc(NC2=CC(=O)CC(C)(C)C2)c1	-17%	3%	-8	7%	-13%
Cc1ccc(OCC(=O)c2ccc3c(c2)CCCC3)cc1C	32µM*	-5%	63	-1%	-13%
O=C(Cn1c(=O)c2cccn2c2ccc(F)cc21)N1CCN(c2ccccc2F)CC1	nt	nt	nt	nt	-6%[46 µM]
C=C(C)COc1ccc(-c2[nH]ncc2Oc2ccccc2OC)c(O)c1	-14%	?	?	-7%	?
CCc1ccc(NC(=O)c2cnn(-c3ccccc3)c2C2CCNCC2)cc1	nt	nt	nt	4%	nt
O=C(CN(CCc1ccccc1)C(=O)CN1C(=O)COc2ccccc21)NCc1ccco1	-9%	6%	3	8.9µM*	-15%
COc1ccccc1NC(=O)CSC1=Nc2ccccc2C2=NC(CCC(=O)NCc3cccs3)C(=O)N12 (stereo unspecified)	nt	nt	nt	nt	-6%[46 µM]
COc1ccccc1NC(=S)N(Cc1ccco1)Cc1cc2cccc(C)c2[nH]c1=O	-9%	-3%	24	-16%	0%
CN1C(=O)c2ccc(NC(=O)c3ccc(N4CCCCC4)c([N+](=O)[O-])c3)cc2C1=O	?	3%	-8	?	-10%
COc1cccc(/C(=N/O)C2CC2c2ccc(Cl)cc2)c1 (stereo unspecified)	nt	nt	nt	15%	-6%[9.22 µM]
Cn1c(SCC2CCCO2)nnc1-c1ccc([N+](=O)[O-])cc1 (stereo unspecified)	nt	nt	nt	-2%	nt
Cc1ccc(S(=O)(=O)/C(C#N)=C/c2c(N3CCC(C(N)=O)CC3)nc3c(C)cccn3c2=O)cc1	3.5µM*	?	-14	?	3%
CC1(C)NC(=O)N(CCCCOc2ccc3c(c2)CCC3)C1=O	-8%	-5%	?	?	?
Cc1cc(C)cc(N2C(=O)N(Cc3cc(=O)n4ccccc4n3)c3ccccc3S2(=O)=O)c1	nt	nt	nt	nt	-11%[46 µM]
COc1ccc(Cn2c(S(=O)(=O)CC(N)=O)nc3ccccc32)cc1[N+](=O)[O-]	nt	nt	nt	7.1µM*	nt
CCOC(=O)c1ccc(NC(=S)NCCC2=CCCCC2)cc1	14µM*	25µM*	-10	?	?
COc1ccc(NC(=O)CSc2ccccn2)cc1OC	-17%	-5%	10	-6%	3%
N#CCCN(Cc1cccnc1)C(=S)NC(=O)c1ccco1	nt	nt	nt	11µM*	?
COc1ccc(C(=S)N(C)C)cc1OC	10µM*	-3%	?	?	-2%
CC1=CC2C(C(C)C)CCC(C)(O)C2CC1 (stereo unspecified)	-11%	-1%	nt	6%	2%
CCc1ccc(C(=O)/C=C/c2ccc([N+](=O)[O-])o2)cc1	-24%	?	15	3.5µM*	?
C/C(=C\C(=O)Nc1nccs1)c1ccccc1	16µM*	-6%	18	-5%	?
O=C(NC(=S)Nc1ccc(N2CCOCC2)cc1)c1cccc([N+](=O)[O-])c1	-25%	1%	5	6%	9%
CCSC1=C(C#N)C(c2ccccc2Cl)C(C(=O)c2cccs2)C(O)(C(F)(F)F)N1 (stereo unspecified)	-14%	-13%	-7	11µM*	?
COc1ccc2c(=O)cc(-c3ccc(O)cc3)oc2c1	?	-6%	nt	?	nt
N[C@H](C(=O)O)[C@H](N)C(=O)O	-1%	-1%[11.4 µM]	nt	-1%[13.5 µM]	nt
CCCc1cc(=O)oc2cc(C)cc(OCc3nn[nH]n3)c12	?	-3%	20	?	5%
O=C(Cc1coc2ccc3ccccc3c12)Nc1nccs1	?	-2%	-107*	-1%	-12%
O=S(=O)(NNc1ccc(Cl)nn1)c1ccc(F)cc1	3.5µM*	-4%	-88*	28µM*	-13%
